Bioassay records as filed in PubChem BioAssay.
HTR5A inv ctr: HTR5A inverse agonism, opioid heterodimer counter-screen | P47898 | HTR5A cell line, luminescence | inhibition, % at 9.3 µM | hit rate 0.083% among 340,000 | AID 504634; in the data active = inhibition mostly above about 23%, no sharp cut-off; inactive = mostly below about 18%
OPRM1-OPRD1 ag: agonists of human mu-delta opioid receptor heterodimerization. activation, % at 9.3 µM. P35372+P41143. hit rate 0.3% among 340,000. AID 504326. cells, OPRM1-OPRD1 heterodimerization, luminescence
Target sequence (P35372 whole entry, looked up): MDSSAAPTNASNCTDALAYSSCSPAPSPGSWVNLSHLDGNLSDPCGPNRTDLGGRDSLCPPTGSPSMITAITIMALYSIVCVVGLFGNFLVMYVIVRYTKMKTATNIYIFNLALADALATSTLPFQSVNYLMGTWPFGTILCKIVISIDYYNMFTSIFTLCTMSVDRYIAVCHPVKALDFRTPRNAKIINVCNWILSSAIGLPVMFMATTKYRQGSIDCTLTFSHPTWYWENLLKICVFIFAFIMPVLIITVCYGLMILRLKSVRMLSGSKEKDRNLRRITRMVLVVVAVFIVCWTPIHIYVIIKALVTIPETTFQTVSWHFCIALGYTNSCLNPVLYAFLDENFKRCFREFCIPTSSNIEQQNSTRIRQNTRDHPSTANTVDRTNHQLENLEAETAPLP
Target sequence (P41143 whole entry, looked up): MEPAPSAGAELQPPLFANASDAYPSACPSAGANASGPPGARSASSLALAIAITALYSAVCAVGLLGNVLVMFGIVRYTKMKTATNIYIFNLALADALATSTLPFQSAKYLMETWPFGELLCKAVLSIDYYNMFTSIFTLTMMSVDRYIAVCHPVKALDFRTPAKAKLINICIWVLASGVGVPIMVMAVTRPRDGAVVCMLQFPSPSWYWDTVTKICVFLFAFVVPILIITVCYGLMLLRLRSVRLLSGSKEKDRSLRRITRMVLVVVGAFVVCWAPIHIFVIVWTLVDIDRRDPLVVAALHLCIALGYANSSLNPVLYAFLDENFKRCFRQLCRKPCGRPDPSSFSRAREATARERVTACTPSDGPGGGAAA
OPRM1-OPRD1 inv: mu-delta opioid heterodimer inverse agonism. P35372+P41143. cell-based MOR-DOR heterodimer luminescence. inhibition, % at 9.3 µM. hit rate 0.21% among 340,000; in the data active = inhibition above about 22%, passing the limit was not always enough
HTR5A ag: activates human HTR5A in OPRM1-OPRD1 agonist counter-screen | activation, % at 9.3 µM | HTR5A agonist assay, luminescence, cell-based | AID 504692 | hit rate 0.61% among 340,000 | P47898; in the data active = activation mostly above about 9.5%, no sharp cut-off; inactive = mostly below about 7.6%
OPRM1-D1 ag cf: confirmation of human OPRM1-OPRD1 heterodimerization agonists | hit rate 45% among 830 | shares compounds with OPRM1-OPRD1 ag | activation, % at 9.3 µM | cells, MOR-DOR heterodimerization, luminescence complementation
HTR5A ag ctr2: counter-screen for OPRM1-OPRD1 agonists: human HTR5A agonism. shares compounds with OPRM1-OPRD1 ag. AID 504905. hit rate 8% among 830. HTR5A agonist counterscreen, cell luminescence. activation, % at 9.3 µM; in the data active = activation above about 17%
A number is an active result; 0 = inactive; - = no result shown. Rows were chosen to be rich in hits. Some 1.1% of all compounds tested hit in one or more screens of this group. Rule as the data show it, unless noted: active = activation above about 18%; inactive = the rest.

SMILES | HTR5A inv ctr | OPRM1-OPRD1 ag | OPRM1-OPRD1 inv | HTR5A ag | OPRM1-D1 ag cf | HTR5A ag ctr2
CCOC(=O)C1(Cc2cccc(F)c2)CCN(Cc2cnc(C)s2)CC1 | 0 | 22 | 0 | 0 | 24 | 0
COc1ccc(C(=O)OCC(=O)N(C)C2CCS(=O)(=O)C2)cc1Br (stereo not given) | 0 | 76 | 0 | 0 | 0 | 0
O=C(c1cccc(Cl)c1)N1CCC2CC1c1cc(N3CCOCC3)ccc12 (stereo not given) | 0 | 0 | 0 | 0 | - | -
CN1CCN(C(c2ccc(Cl)cc2)c2cc(Cl)c3cccnc3c2O)CC1 (stereo not given) | 0 | 0 | 0 | 0 | - | -
COc1ccc(-c2nc(CN3CCC(C(=O)NC4CCCC4)CC3)c(C)o2)cc1OC | 0 | 110 | 0 | 0 | 18 | 0
COc1ccc(OC)c(S(=O)(=O)ON2C(=O)c3ccccc3C2=O)c1 | 0 | 0 | 0 | 0 | - | -
CN(C)/C=C/C(=O)c1ccc(OCCN(C)c2ccccn2)cc1 | 0 | 20 | 0 | 0 | 0 | 0
COc1ccc(-c2nc(CN3CCC(C(=O)NC4CCCc5ccccc54)CC3)c(C)o2)cc1OC (stereo not given) | 0 | 199 | 0 | 0 | 38 | 0
COc1ccc(NC(=O)C(c2ccccc2)N2CCN(c3ccccn3)CC2)cc1Cl (stereo not given) | 0 | 0 | 0 | 0 | - | -
COc1cc(/C=N/Nc2ccc([N+](=O)[O-])cc2S(=O)(=O)N2CCOCC2)cc(OC)c1OC | 0 | 0 | 0 | 0 | - | -
NC(=O)c1ccc(N=C2C(=O)Nc3ccc([N+](=O)[O-])cc32)cc1 | 0 | 0 | 0 | 0 | - | -
CC1(C)C(c2ccccc2)=NC(c2ccccc2)N1O (stereo not given) | 0 | 0 | 0 | 0 | - | -
COc1ccc(NC(=O)CN2CCc3ccccc3C2)cc1S(=O)(=O)N1CCOCC1 | 0 | 51 | 0 | 0 | 0 | 0
Cc1ccccc1N1CC(O)(c2ccccc2)[N+]2=C1SCC2 (stereo not given) | 0 | 218 | 0 | 0 | 223 | 0
Cc1ccc(C2(O)CN(c3ccccc3)C3=[N+]2CCS3)cc1 (stereo not given) | 0 | 77 | 0 | 0 | 194 | 0
Cc1sc(NC(=O)CCS(=O)(=O)c2ccccc2)c(C#N)c1C | 0 | 0 | 0 | 0 | - | -
CCOC(=O)C1(CCCc2ccccc2)CCN(Cc2cn(CC)nc2C)CC1 | 0 | 315 | 0 | 0 | 20 | 0
O=C(NCCO)C(=O)NCC1OCCCN1S(=O)(=O)c1cccs1 (stereo not given) | 0 | 0 | 0 | 0 | - | -
CCOc1ccc(Nc2c3ccccc3nc3ccccc23)cc1 | 0 | 20 | 0 | 0 | 37 | 0
C=CC[C@H](CC(=O)NCCO)C(=O)NCCOC(=O)[C@@H](CC=C)CC(=O)OC(C)(C)C | 0 | 0 | 0 | 0 | - | -
CCOc1cc(C)c(S(=O)(=O)Nc2ccc(F)cc2)cc1C | 0 | 19 | 0 | 0 | 0 | 0
O=C(C1CCN(S(=O)(=O)c2ccccc2)CC1)N1CCc2ccccc21 | 0 | 0 | 0 | 0 | - | -
COc1cccc(C2N(c3ccccc3)CCN2c2ccccc2)c1OC | 0 | 0 | 0 | 0 | - | -
CC[C@H]1C=C[C@@H](C(C(=O)OC)C(=O)OC)CN1C(C)=O | 0 | 0 | 0 | 0 | - | -
CC1CCC(C(C)C)C(OC(=O)COC(=O)c2cc(O)ccc2N)C1 (stereo not given) | 0 | 24 | 0 | 0 | 0 | 0
SMILES | HTR5A inv ctr | OPRM1-OPRD1 ag | OPRM1-OPRD1 inv | HTR5A ag | OPRM1-D1 ag cf | HTR5A ag ctr2
Cc1cc(/C=C(\C#N)c2nc3ccccc3[nH]2)c(C)n1C | 0 | 27 | 0 | 13 | 0 | 0
CCO[C@@H]1OC(C(=O)N2CCN(Cc3ccccc3)CC2)=C[C@H](c2ccc(C(F)(F)F)cc2)[C@H]1CCCO | 0 | 0 | 0 | 0 | - | -
COc1ccc(NC(=O)COC(=O)C2CC(=O)N(c3ccc(C)cc3)C2)cc1 (stereo not given) | 0 | 0 | 0 | 0 | - | -
CCOC(=O)C1(Cc2ccccc2)CCN(Cc2cn[nH]c2-c2ccccc2)CC1 | 0 | 36 | 0 | 0 | 0 | 23
CCN1C(=O)CS/C1=N\S(=O)(=O)c1ccc(Cl)cc1 | 0 | 0 | 0 | 0 | - | -
Cc1ccc(C2(O)CN(c3ccccc3C)C3=[N+]2CCS3)cc1 (stereo not given) | 0 | 349 | 0 | 0 | 373 | 0
Cc1cccc(OC(C)C(=O)Nc2ccc(N3CCCCC3)cc2)c1 (stereo not given) | 0 | 0 | 0 | 0 | - | -
CN(CC(=O)Nc1ccc(F)c(F)c1F)C(=O)c1ccc2c(c1)NC(=O)CS2 | 0 | 0 | 0 | 0 | - | -
O=C1Cc2c([nH]c3ccc([N+](=O)[O-])cc23)-c2ccccc2N1 | 0 | 22 | 0 | 0 | 0 | 0
O=C(N[C@H]1C/C=C\C[C@H](CC(=O)N(CCO)Cc2ccccc2)C(=O)N[C@H](Cc2c[nH]c3ccccc23)COC1=O)OCC1c2ccccc2-c2ccccc21 | 0 | 29 | 0 | 0 | 35 | 0
COc1ccc(Cc2nc3ccc(C(=O)NCCn4ccnc4C)cc3o2)cc1OC | 0 | 0 | 0 | 0 | - | -
Cc1ccc(S(=O)(=O)N(CC(=O)NCCSc2ccccn2)c2ccc(C)c(C)c2)cc1 | 0 | 0 | 0 | 0 | - | -
COc1ccc2[nH]cc(CCNC(=S)NC3CCCC3)c2c1 | 0 | 0 | 0 | 0 | - | -
CC(C)(C)OC(=O)N1Cc2ccccc2C[C@H]1C(=O)NCC(=O)Nc1ccc2c(c1)OCCO2 | 0 | 0 | 0 | 0 | - | -
COc1ccccc1C(=O)NC(=O)COC(=O)c1ccc(Br)o1 | 0 | 0 | 0 | 0 | - | -
CC1(C)Cc2c(cnn2-c2ccc(F)cc2)C(NC(=O)CCc2ccncc2)C1 (stereo not given) | 0 | 0 | 0 | 0 | - | -
COc1ccc(-c2nn(-c3ccccc3)cc2CNCc2cccnc2)c(F)c1 | 0 | 21 | 0 | 0 | 0 | 0
O=C(CNc1cccc(S(=O)(=O)N2CCCC2)c1)Nc1cccc(F)c1 | 0 | 0 | 0 | 0 | - | -
C=CC[C@@H](CC(=O)N(CCO)Cc1ccccc1)C(=O)N[C@@H](COC(=O)[C@@H](CC=C)CC(=O)OC(C)(C)C)Cc1c[nH]c2ccccc12 | 0 | 29 | 0 | 0 | 0 | 0
COCc1c(C(=O)N/N=C/c2cccc3ccccc23)nnn1-c1nonc1N | 0 | 27 | 0 | 0 | 0 | 0
CCOC(=O)c1nnn(CC(=O)N2N=C(c3cc(C)ccc3C)CC2c2ccc(OC)cc2)c1C(=O)OCC (stereo not given) | 0 | 20 | 0 | 0 | 0 | 62
CC(C)(C)c1cc(C(=O)NNC(=O)Nc2cccc(Cl)c2)n(Cc2ccccc2)n1 | 0 | 25 | 0 | 0 | 0 | 0
Cc1ccccc1-c1ncc(CN2CCN(C3CCCCC3)C(CCO)C2)cn1 (stereo not given) | 0 | 0 | 0 | 0 | - | -
O=C(c1ccc(Cl)c(S(=O)(=O)N2CCOCC2)c1)N1CCN(c2ccccc2F)CC1 | 0 | 0 | 0 | 0 | - | -
CCOC(=O)C1(CCCc2ccccc2)CCN(Cc2cnc(C)s2)CC1 | 0 | 106 | 0 | 0 | 0 | 0
COC(=O)NCC(c1ccc2c(c1)OCO2)N1CCN(c2ccccc2)CC1 (stereo not given) | 0 | 217 | 0 | 0 | 193 | 0
Cc1c2cnn(CC(=O)Nc3c(F)c(F)cc(F)c3F)c(=O)c2c(C)n1Cc1ccccc1F | 0 | 35 | 0 | 0 | 34 | 31
